ChEMBL document CHEMBL3988442, “University of Dundee, Small-Polar-MMV Screening Library” (2021)
Among all 48,000 compounds or so, about 13,000 (27%) showed an effect of 50% or more. The list shows a part of the results.

What follows are molecules tested on Wolbachia pipientis (assay: Anti-Wolbachia Cell-Based Screen). Conditions: 5 µM.
Type: functional
Design: scale not given: in the data most compounds retested in dose-response had high values
With `Cc1ncnc(NC(CC(C)(C)C)c2cccnc2)c1C` (configuration not stated) the “Percent Effect” value was -0.1537%.
In the case of `Cc1cccc(N2CC[C@@H]3[C@@H](CO[C@H]3CNC(=O)c3ccco3)C2)n1`, the “Percent Effect” value was -1.973%.
In the case of `CC(C)c1noc(CCCC(=O)NC(C)c2nnc3n2CCC3)n1` (configuration not stated), the “Percent Effect” value was -3.557%.
In the case of `CNC(=O)[C@@H](C1CC1)N1CCC[C@H]1C(=O)NCC(C)C.Cl`, the “Percent Effect” value was 5.18%.
With `Fc1cnc(N2CC[C@@H]3OC(COCc4cccnc4)CC[C@@H]32)nc1.O=C(O)C(F)(F)F.O=C(O)C(F)(F)F` (some centres not stated) the “Percent Effect” value was -10.65%.
For `CN(C)CCN(Cc1ccc(Cl)cc1)C(=O)c1cc[nH]n1`, the “Percent Effect” value was 3.118%.
With `CC(C)c1nc(-c2ccc(=O)[nH]n2)n(-c2ccc3c(c2)OCO3)n1` the “Percent Effect” value was -26.15%.
With `CC(C)Cc1cc(C(=O)N2CCC(N3CCCC3)CC2)cc(O)n1` the “Percent Effect” value was 3.394%.
For `CN(Cc1nc2ccccc2s1)C1CCCN(c2cccnn2)C1` (configuration not stated), the “Percent Effect” value was 143.8%.
For `Cc1cccnc1CC(C)N(C)C(=O)c1cccs1` (configuration not stated), the “Percent Effect” value was -6.366%.
With `CC(C)NC(=O)C1CCc2nnc(C(C)(C)C)n21` (configuration not stated) the “Percent Effect” value was 100.1%.
`CCOCc1ccccc1NC(=O)NCC(c1cnn(C)c1)N(C)C` (configuration not stated) was tested, and the “Percent Effect” value was -8.458%.
For `Cc1ccsc1C(=O)N1CCC(O)(CN2CCc3ccccc3C2)C1` (configuration not stated), the “Percent Effect” value was 107.5%.
`Cn1cc(C2CC(=O)NC23CCN(C(=O)c2ccc[nH]2)CC3)cn1` (configuration not stated) was tested, and the “Percent Effect” value was -5.816%.
With `CCCN(Cc1ccc(C#N)cc1)Cc1nnsc1Cl` the “Percent Effect” value was 8.987%.
For `Cn1ccnc1CN1C[C@H]2CN(S(=O)(=O)c3ccccc3)CCN2C1=O`, the “Percent Effect” value was 0.6101%.
With `Nc1cc2c(nn1)CCN(C(=O)c1cccc3c1OCCO3)C2` the “Percent Effect” value was 2.04%.
`OCC1COCCN(Cc2cc(C3CCCCC3)no2)C1` (configuration not stated) was tested, and the “Percent Effect” value was -1.346%.
For `O=S(=O)(N1CCCCCC1)N1CCc2sccc2C1`, the “Percent Effect” value was 4.086%.
With `FC(F)(F)Cn1ccnc1CN1CCCC1c1noc(C2CC2)n1` (configuration not stated) the “Percent Effect” value was 2.411%.
For `CC(NC(=O)c1cc2n(n1)CCCN(C(C)C)C2)c1cn2ccsc2n1` (configuration not stated), the “Percent Effect” value was 13.56%.
In the case of `CCC(=O)N1CCN(C(=O)c2ccc(OC)o2)[C@H]2CS(=O)(=O)C[C@H]21`, the “Percent Effect” value was 0.8171%.
With `Cc1ccccc1-n1ccnc1S(=O)(=O)Cc1nsc(N(C)C)n1` the “Percent Effect” value was 22.74%.
With `Cc1cc(=O)n2ncnc2n1CC(O)c1ccccc1F` (configuration not stated) the “Percent Effect” value was -9.153%.
In the case of `Cc1nc(CN2CCc3ncnc(-c4ccccc4)c3CC2)cs1.O=C(O)C(F)(F)F`, the “Percent Effect” value was -8.271%.
With `OC1(CNc2ccc(Br)cn2)CCSCC1` the “Percent Effect” value was 5.842%.
For `Cc1occc1C(=O)N1CCC2(CCCN(CC3CCC3)C2=O)C1` (configuration not stated), the “Percent Effect” value was -0.1295%.
With `CCN(CC(=O)NC)C(=O)c1sc(Cc2ccccc2)nc1C` the “Percent Effect” value was -6.036%.
`Cc1ccc(N(C)S(=O)(=O)c2cc(C(=O)O)cs2)cc1` was tested, and the “Percent Effect” value was 139%.
`Cc1ccc(C(=O)N(C)Cc2ccc(Br)o2)c(=O)[nH]1` was tested, and the “Percent Effect” value was 131.8%.
With `N#CCSCC(=O)NCC1CCCCC1` the “Percent Effect” value was 102.7%.
With `CN(Cc1cn2c(n1)CN(C(=O)c1ccc[nH]1)CC2)Cc1ccco1.O=C(O)C(F)(F)F` the “Percent Effect” value was -0.5876%.
`CCCN(Cc1ccccc1O)C(=O)Nc1cnn(CCOC)c1` was tested, and the “Percent Effect” value was -1.283%.
In the case of `CCN(Cc1ccncc1)C(=O)C1COc2c(cccc2OC)C1` (configuration not stated), the “Percent Effect” value was -5.298%.
In the case of `CCCn1ncc(C(=O)N2CCN(C(=O)c3ccc[nH]3)CC2)c1C`, the “Percent Effect” value was 2.425%.
For `CN(C)c1ncc(-c2cc(C(=O)NC(C)(C)CO)n(CC3CC3)c2)cn1`, the “Percent Effect” value was 111.9%.
`Cc1cc(-c2ccc(=O)n(C3CCN(C(=O)C4CCC4)CC3)n2)c(C)o1` was tested, and the “Percent Effect” value was 91.93%.
With `CCc1ccc(CN(C)Cc2cnc(S(=O)(=O)CC)n2CCOC)cc1` the “Percent Effect” value was -8.303%.
In the case of `CN(C)S(=O)(=O)CCCOc1cccc(-n2ccnc2)c1`, the “Percent Effect” value was -3.335%.
For `C[C@H](c1ccc(F)cc1)n1c(C2CCC2)n[nH]c1=O`, the “Percent Effect” value was 13.77%.
For `CCc1cnc(CN(C)C2CCN(c3sccc3C#N)C2=O)s1` (configuration not stated), the “Percent Effect” value was 1.692%.
`CCc1nnsc1C(=O)N1CCOC(c2nc(C(C)C)n[nH]2)C1` (configuration not stated) was tested, and the “Percent Effect” value was 112.8%.
For `CN(C(=O)Cn1nc(-c2ccc(F)cc2)oc1=O)c1ccccc1`, the “Percent Effect” value was -62.32%.
In the case of `Cc1ncc(CC(=O)N2CCCC(COc3ccccc3F)C2)c(=O)[nH]1` (configuration not stated), the “Percent Effect” value was 16.93%.
In the case of `O=C(NC1CC1)c1cc2c(s1)CCN2C(=O)C1CC1`, the “Percent Effect” value was 91.55%.
For `Cc1cnn(CC2CN(Cc3csc(C4CCCC4)n3)CCO2)c1` (configuration not stated), the “Percent Effect” value was 109.2%.
In the case of `Cn1cnc2c1CCN(Cc1cccc(C(N)=O)c1)C2`, the “Percent Effect” value was -6.228%.
In the case of `Cc1ccccc1-c1noc(-c2ccc(NCC3COCCO3)nc2)n1` (configuration not stated), the “Percent Effect” value was 87.55%.
For `Cc1ccccc1CNC(=O)CN1CCN(Cc2nccn2C)CC1`, the “Percent Effect” value was 7.197%.
`CNC(=O)[C@@H](c1ccccc1F)N1CCC[C@H]1C(=O)NC1CC1.Cl` was tested, and the “Percent Effect” value was 0.6767%.
With `O=C(C1COCCO1)N1CCN(CC(F)(F)F)c2ccccc21` (configuration not stated) the “Percent Effect” value was 122.9%.
In the case of `CCOC(=O)C1=NOC(Cc2cc(OC)c3c(c2)OCO3)C1` (configuration not stated), the “Percent Effect” value was 92.3%.
In the case of `COCC1CN(Cc2ccccn2)Cc2cn(C)nc21.O=C(O)C(F)(F)F.O=C(O)C(F)(F)F.O=C(O)C(F)(F)F` (configuration not stated), the “Percent Effect” value was -7.522%.
For `CCNC(=O)[C@@H]1C[C@@H](NC(=O)Cc2ccccn2)CN1CCCSC`, the “Percent Effect” value was -3.005%.
With `Cc1cc(CNC(=O)CCc2ccc(S(N)(=O)=O)cc2)no1` the “Percent Effect” value was -2.333%.
With `Cl.Cn1nc(C2CCN(C(=O)Cc3cccc(F)c3)CC2)c2cccnc21` the “Percent Effect” value was -4.432%.
For `Cc1nc(C2CCN2c2ncccn2)cc(N(C)C)n1` (configuration not stated), the “Percent Effect” value was 87.93%.
With `Cc1ccc(C(=O)NCC2COCCO2)c(=O)[nH]1` (configuration not stated) the “Percent Effect” value was 4.795%.
In the case of `Cc1nc(COCC2CN(C(N)=O)Cc3nccn3C2)cs1.O=C(O)C(F)(F)F` (configuration not stated), the “Percent Effect” value was 114.2%.
`O=C(O)C(F)(F)F.c1ccc(CCNCC2Cn3nncc3CO2)cc1` (configuration not stated) was tested, and the “Percent Effect” value was -6.101%.
With `Cn1cc(C(=O)NCc2ccc(N3CCNC(=O)C3)c(F)c2)cn1` the “Percent Effect” value was -29.09%.
With `CCc1nn(C)c(Cl)c1CN1CCN(c2nc(C(N)=O)cs2)CC1` the “Percent Effect” value was 12.42%.
With `CCc1ccccc1OCCN1C[C@@H](NS(C)(=O)=O)[C@H](C(C)C)C1` the “Percent Effect” value was 0.8676%.
In the case of `COc1ccc(C(C)NC(=O)NCCc2ccc(C)nc2)c(OC)c1` (configuration not stated), the “Percent Effect” value was 8.171%.
`CN(C)C(=O)COCc1nn(C)c2c1CCN(Cc1ccco1)C2.O=C(O)C(F)(F)F` was tested, and the “Percent Effect” value was -2.792%.
For `COc1ccc(CN2CCCn3cnc(COC(C)C)c3C2)cc1.O=C(O)C(F)(F)F`, the “Percent Effect” value was 23.92%.
For `CNc1cncc(C2CCCN2Cc2ccnc(N3CCCC3)n2)n1` (configuration not stated), the “Percent Effect” value was 113.8%.
